Values without a mark were called inactive. How the calls were made is not given here.
target: Pantothenate synthetase (Mycobacterium tuberculosis (strain ATCC 25618 / H37Rv)) (UniProt P9WIL5); assay: Coupled enzyme confirmation of inhibitors against recombinant Mtb PanC (AID 375); details: coupled enzyme assay; at 10 µM, stronger effect = higher value;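 further: 0% = full reaction with vehicle and 100% = no enzyme background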
Sequence (P9WIL5 whole entry, looked up): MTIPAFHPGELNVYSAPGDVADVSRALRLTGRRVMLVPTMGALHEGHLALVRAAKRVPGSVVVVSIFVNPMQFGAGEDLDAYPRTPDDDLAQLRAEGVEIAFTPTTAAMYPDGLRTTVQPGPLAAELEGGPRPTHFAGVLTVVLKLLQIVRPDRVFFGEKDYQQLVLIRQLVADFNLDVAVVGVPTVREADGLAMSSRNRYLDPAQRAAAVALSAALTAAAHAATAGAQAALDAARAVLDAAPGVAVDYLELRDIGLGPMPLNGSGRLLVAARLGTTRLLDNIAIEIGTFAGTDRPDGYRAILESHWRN

SMILES | inhibition
CCCC(=O)Nc1ccccc1-c1nnn(CC(=O)Nc2ccc(OCC)cc2)n1 | 0%
CCC1CCCCN1CCCNC(=O)CC1Oc2ccc(C)cc2NC1=O (stereo not given) | 0%
Clc1ccccc1OCc1nn2c(-c3ccncc3)nnc2s1 | 0%
NS(=O)(=O)c1ccc(NCc2c(F)cccc2Cl)cc1 | 2%
COc1ccc(Cl)c(NC(=O)NCCN2CCN(c3ccccc3)CC2)c1 | 0%
CN(CC(=O)Nc1ccccc1Cl)C(=O)COC(=O)CNC(=O)c1ccc(Br)o1 | 0%
CCCCC(NC(C)=O)c1nc2ccccc2n1CCC (stereo not given) | 0%
CCCCc1noc2c1/C(=N\O)CC(c1ccccc1)C2 (stereo not given) | 3%
O=C1CC(c2ccc(S(=O)(=O)N3CCN(c4ccccc4)CC3)cc2)CN1 (stereo not given) | 0%
COC(=O)CCN1CCC(C(N)=O)CC1 | 1%
COc1ccc(C2/C(=C(/O)c3ccccc3)C(=O)C(=O)N2c2ncccn2)cc1OC (stereo not given) | 2%
O=C(NC1CCCCC1)C(c1ccc(Cl)cc1)N(C(=O)c1cnccn1)c1ccc2c(c1)OCO2 (stereo not given) | 0%
COc1ccc(-n2ncc3c(NCc4ccccn4)ncnc32)cc1 | 11%
O=c1[nH]c2cc3c(cc2cc1C(c1nnnn1C1CCCCC1)N1CCSCC1)OCCO3 (stereo not given) | 4%
COc1ccc(CN2C(=O)c3cccnc3C2Nc2cc(Cl)ccc2OC)cc1 (stereo not given) | 3%
Cc1nc(CCNC(=O)c2ccccc2)cs1 | 0%
COc1ccccc1NCN1C(=O)CCC1=O | 3%
COc1ccc(S(=O)(=O)Nc2cccc(C)n2)c2ccccc12 | 2%
CN(C(=O)COC(=O)C1CCN(S(=O)(=O)c2cccs2)CC1)C1CCS(=O)(=O)C1 (stereo not given) | 7%
Cc1cc2ncc(C(=O)Nc3ccccc3)c(C)n2n1 | 7%

SMILES | inhibition
COc1ccc(N2CCN(c3oc(COc4ccccc4Cl)nc3C#N)CC2)cc1 | 0%
CC1C(=O)C(C)C(c2cccs2)NC1c1cccs1 (stereo not given) | 0%
CN(Cc1ccccc1)C(=O)c1cc(-c2ccc(Br)cc2)on1 | 0%
COC(=O)Cc1csc(N)n1 | 0%
CCCCC(=NCCO)C1=C(O)C(C(=O)OC)C(C)(C)CC1=O (stereo not given) | 8%
COc1cccc(C2CC(=O)Nc3c2c(=O)n(C)c(=O)n3C)c1OC (stereo not given) | 6%
COC(=O)c1c(NC(=O)CSc2nnnn2C)sc(C)c1C | 0%
O=C(Nc1ncc(Br)s1)C1CCCN1S(=O)(=O)c1cccc2cccnc12 (stereo not given) | 0%
C[C@@H]1C[C@H]2[C@@H]3C[C@H](F)C4=CC(=O)C=C[C@]4(C)[C@@]3(F)[C@@H](O)C[C@]2(C)[C@@]1(O)C(=O)CO | 0%
CC1(C)CC(=O)C2=C(C1)Nc1ccccc1N=C2 | 0%
COc1ccc(N2CCN(CCCNC(=O)CC3Oc4ccc(C)cc4NC3=O)CC2)cc1 (stereo not given) | 0%
CC(=O)N1c2c(cc(Br)cc2S(=O)(=O)N2CCN(c3ccccn3)CC2)CC1C (stereo not given) | 0%
c1ccc(-c2nnc(CN3CCC4(CC3)OCCO4)o2)cc1 | 1%
Cc1nc2ncnn2c(C)c1CCC(=O)NCCCN1CCN(c2cccc(Cl)c2)CC1 | 0%
CC(=O)N1CCc2c(sc(NC(=O)c3ccc(S(=O)(=O)N(C)C)cc3)c2C#N)C1 | 0%
CC(C)(Oc1ccc(CCNC(=O)c2ccc(Cl)cc2)cc1)C(=O)O | 0%
COc1ccc(OC)c(NC(=O)CCN2CCC(C)CC2)c1 | 0%
COc1ccc(-c2nc3c(c(SCC(=O)N4CCOCC4)n2)COC(C)(C)C3)cc1 | 0%
O=C(Nn1cnnc1)c1cc2c(s1)CCCC2 | 0%
O=C(O)CCc1ccc(-c2ccc(F)cc2)n1CC(=O)O | 0%

From PubChem BioAssay
